Drawing on PubChem BioAssay (NCI), this text covers growth for seven compounds.

The panel holds about 83,000 compounds, 20% with a hit somewhere; the sample as a whole holds those more often.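 Assay: single dose, 48 h. Readout: percent growth (0 = no net growth; negative = cell death). Active: <10.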 Unmarked numbers belong to inactive results. Calls of active or inactive are those of the source.

Some test systems named below: HCT-15 colon; HT29 colon; SNB-75 CNS; SNB-19 CNS; U251 CNS; PC-3 prostate; SK-MEL-5 melanoma; UACC-62 melanoma; LOX IMVI melanoma; SK-MEL-28 melanoma; SK-MEL-2 melanoma; EKVX NSCLC; SN12C renal; UO-31 renal; TK-10 renal; ACHN renal; CAKI-1 renal; A498 renal; CCRF-CEM leukemia; MOLT-4 leukemia.
Test in all cases: NCI-60 one-dose screen, 48 h (100 = growth as untreated, 0 = no growth, -100 = all killed)
What all share (details): 10 µM unless noted

Consider `COc1ccc(C(O)c2cc3c(N)c(C(=O)Nc4ccc(Br)cc4)sc3nc2C)cc1` (stereo not given), for which the growth in the assay on HCT-15 colon is 18.2%; with HT29 colon, -34.2% (active); in the assay on SNB-75 CNS, -10.8% (active); in the assay on SNB-19 CNS, 36.1%; in the assay with U251 CNS, 17.2%; in the assay on PC-3 prostate it was 18.2%. The growth in the assay with SK-MEL-5 melanoma was 16.4%; in the assay on UACC-62 melanoma it was 26.1%; in the assay on LOX IMVI melanoma it was 33.4%; in the assay on SK-MEL-28 melanoma, 60%; with SK-MEL-2 melanoma, 33.7%; with EKVX NSCLC it was 32%. For the same compound, the growth with SN12C renal is 36%; with UO-31 renal it was 43%; in the assay with TK-10 renal, 39.5%; in the assay with ACHN renal it was 37.8%; with CAKI-1 renal, 32.5%; in the assay on A498 renal, -1.93% (active). In addition, the growth is 6.36% (active) with CCRF-CEM leukemia and 17.5% in the assay with MOLT-4 leukemia.

Regarding `Cc1cc(NC(=O)c2cnc(N3CCN(CCOCCOCCOCCOCCC(=O)N[C@H](C(=O)N4C[C@H](O)C[C@H]4C(=O)N[C@@H](C)c4ccc(-c5scnc5C)cc4)C(C)(C)C)CC3)cn2)c2ncccc2c1`, the growth is 60.5% in the assay on HCT-15 colon; 5.72% (active) in the assay with HT29 colon; 6.69% (active) in the assay with SNB-75 CNS; 27.7% in the assay on SNB-19 CNS; 4.36% (active) in the assay with U251 CNS; 1.95% (active) in the assay on PC-3 prostate. For the same compound, the growth is -41.1% (active) in the assay with SK-MEL-5 melanoma; -57.1% (active) in the assay on UACC-62 melanoma; -85.8% (active) in the assay with LOX IMVI melanoma; -75.1% (active) in the assay with SK-MEL-28 melanoma; -17.8% (active) in the assay on SK-MEL-2 melanoma; 60% in the assay on EKVX NSCLC. The growth in the assay on SN12C renal is -2.01% (active); with UO-31 renal, 75.8%; in the assay with TK-10 renal, 69.3%; in the assay with ACHN renal it was 37.9%; in the assay on CAKI-1 renal it was 42.9%; with A498 renal, 78.6%. The values for the growth with CCRF-CEM leukemia and with MOLT-4 leukemia were -1.88% (active) and 1.53% (active), respectively.

Regarding `O=[N+]([O-])c1cccc(-c2nc(-c3ccc(Cl)cc3Cl)cn2-c2ccccc2)c1`, the growth in the assay on HCT-15 colon was -6.56% (active); in the assay with HT29 colon it was -67.8% (active); in the assay with SNB-75 CNS, -56.7% (active); in the assay with SNB-19 CNS, 53.7%; in the assay on U251 CNS, -60.5% (active); in the assay on PC-3 prostate, -47.7% (active). Besides, the growth with SK-MEL-5 melanoma was 71.4%; in the assay on UACC-62 melanoma it was 31.3%; in the assay on LOX IMVI melanoma, 3.46% (active); in the assay with SK-MEL-28 melanoma, -16.4% (active); in the assay on SK-MEL-2 melanoma, 52.4%; in the assay with EKVX NSCLC, -8.4% (active). The growth is 11.5% in the assay on SN12C renal; 2.03% (active) in the assay on UO-31 renal; 29.3% in the assay with TK-10 renal; -52.1% (active) with ACHN renal; -68.8% (active) in the assay on CAKI-1 renal; -33.2% (active) with A498 renal. The growth is 95.5% in the assay on CCRF-CEM leukemia and 45.4% in the assay on MOLT-4 leukemia.

On to `CCN(CC)CCCC(Nc1c2ccc(Cl)cc2nc2ccc(OC)cc12)c1ccc(Cl)cc1` (stereo not given), for which the growth is -54.7% (active) in the assay on HCT-15 colon; -49.6% (active) with HT29 colon; 16.7% with SNB-75 CNS; 6.15% (active) with SNB-19 CNS; -85.9% (active) in the assay with U251 CNS; 33.6% in the assay on PC-3 prostate. Besides, the growth with SK-MEL-5 melanoma is -93.7% (active); with UACC-62 melanoma it was -70.6% (active); with LOX IMVI melanoma, -83.3% (active); in the assay with SK-MEL-28 melanoma it was -88.7% (active); in the assay on SK-MEL-2 melanoma, -78.7% (active); with EKVX NSCLC, 53.1%. The growth was 36.3% in the assay on SN12C renal; 28.2% in the assay with UO-31 renal; -60.4% (active) with TK-10 renal; -33.7% (active) with ACHN renal; -36.9% (active) in the assay on CAKI-1 renal; 38.2% with A498 renal. The growth in the assay with CCRF-CEM leukemia was -7.24% (active); with MOLT-4 leukemia, -20.9% (active).

With `CCCCCCCCCCCCC1CCC/C=C\CCC(=O)O1` (stereo not given), the growth in the assay with HCT-15 colon is 101%; in the assay on HT29 colon it was 102%; with SNB-75 CNS, 84.6%; with SNB-19 CNS, 101%; with U251 CNS, 110%; with PC-3 prostate, 87%. Besides, the growth was 104% with SK-MEL-5 melanoma; 101% in the assay with UACC-62 melanoma; 105% in the assay with LOX IMVI melanoma; 118% with SK-MEL-28 melanoma; 96.2% in the assay with SK-MEL-2 melanoma; 97.1% in the assay with EKVX NSCLC. Also, the growth is 105% in the assay with SN12C renal; 90.4% with UO-31 renal; 97.7% with TK-10 renal; 107% in the assay with ACHN renal; 111% with CAKI-1 renal; 117% with A498 renal. Moreover, the results for the growth in the assay on CCRF-CEM leukemia and with MOLT-4 leukemia were 76.4% and -8.63% (active), respectively.

In the case of `COc1ccc(C(=O)c2cc3c(N)c(C(=O)Nc4cccc(Cl)c4)sc3nc2C)cc1`, the growth in the assay on HCT-15 colon was 21%; in the assay on HT29 colon, -3.3% (active); with SNB-75 CNS it was -10.1% (active); in the assay on SNB-19 CNS, 41.8%; in the assay on U251 CNS it was 23%; in the assay on PC-3 prostate, 27.9%. In addition, the growth in the assay with SK-MEL-5 melanoma was 9.91% (active); in the assay with UACC-62 melanoma, 39.3%; with LOX IMVI melanoma it was 48.2%; with SK-MEL-28 melanoma, 65.7%; in the assay with SK-MEL-2 melanoma, 39.8%; in the assay on EKVX NSCLC it was 39.4%. The growth is 42.7% with SN12C renal; 42.7% in the assay with UO-31 renal; 49.9% in the assay on TK-10 renal; 49.3% in the assay with ACHN renal; 44.1% in the assay on CAKI-1 renal; -0.876% (active) in the assay on A498 renal. The growth was 8.14% (active) with CCRF-CEM leukemia and 20.2% with MOLT-4 leukemia.

Consider `COc1ccc(C2=NN(C(C)=O)C(c3cn(Cc4ccc(Cl)cc4)c4ccccc34)C2)cc1` (stereo not given), for which the growth with HCT-15 colon is 81.6%; with HT29 colon, 90.1%; in the assay with SNB-75 CNS it was 79.2%; in the assay on SNB-19 CNS it was 76%; in the assay with U251 CNS, 84.5%; in the assay on PC-3 prostate it was 59.9%. Moreover, the growth in the assay on SK-MEL-5 melanoma was 85.6%; in the assay on UACC-62 melanoma it was 66.6%; with LOX IMVI melanoma, 89.3%; in the assay with SK-MEL-28 melanoma, 94%; with SK-MEL-2 melanoma it was 91.1%; in the assay with EKVX NSCLC, 58.4%. Further, the growth was 72.2% in the assay with SN12C renal; 53.4% in the assay on UO-31 renal; 82.9% with TK-10 renal; 74.5% in the assay on ACHN renal; 52.2% with CAKI-1 renal; 72.9% in the assay with A498 renal. Moreover, the values for the growth in the assay on CCRF-CEM leukemia and with MOLT-4 leukemia were 70.7% and 67.8%, respectively.
